About 79,000 compounds went through this panel and 15% of them were active in at least one assay; those are over-represented in the sample as a whole. The source made the active and inactive calls. Rule as the data show it: active = growth inhibition above about 70%; inactive = the rest.
Key:
[1] = NCI Yeast Anticancer Drug Screen. Data for the wt1 strain (AID 149);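 also: 0% = growth of vehicle-treated wt1 cultures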; conditions: S. cerevisiae wt1 strain (SPY 50644) growth inhibition, stronger effect = higher value
Summary of the method: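 Using yeast strain wt1, compound-induced growth inhibition was determined against vehicle-treated cultures.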

[2] = NCI Yeast Anticancer Drug Screen. Data for the mgt1 strain (AID 153); conditions: S. cerevisiae mgt1 mutant growth inhibition, stronger effect = higher value
Summary of the method: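 Strain: mgt1 yeast, one of a set carrying defined DNA damage repair or cell cycle control alterations. Compound-treated growth compared with vehicle.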

[3] = NCI Yeast Anticancer Drug Screen. Data for the rad50 strain (AID 155);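 also: 0% = growth of vehicle-only cultures of the same strain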; conditions: S. cerevisiae rad50 strain growth inhibition, stronger effect = higher value
Summary of the method: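 Relative growth inhibition (compound vs vehicle) was measured in yeast with a defined repair-gene alteration.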

[4] = NCI Yeast Anticancer Drug Screen. Data for the mec2-1 strain (AID 157); conditions: S. cerevisiae mec2-1 strain, stronger effect = higher value
Summary of the method: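 Strain: mec2-1 (DNA repair/cell cycle alteration). Compound exposure, then growth measured; inhibition expressed relative to vehicle.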

[5] = NCI Yeast Anticancer Drug Screen. Data for the rad14 strain (AID 159);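 also: 0% = growth of vehicle-treated control cultures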; conditions: S. cerevisiae rad14 strain growth inhibition, stronger effect = higher value
Summary of the method: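 Screen for anticancer potential: a yeast strain altered in DNA damage repair is grown with compound, and reduced growth is quantified against vehicle controls.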

[6] = NCI Yeast Anticancer Drug Screen. Data for the sgs1 mgt1 strain (AID 161);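 also: 0% = growth of cultures given vehicle only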; conditions: S. cerevisiae sgs1 mgt1 strain, stronger effect = higher value
Summary of the method: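 Test agents were incubated with a DNA-repair-mutant yeast strain. Growth was then read and compared against vehicle-treated controls.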

[7] = NCI Yeast Anticancer Drug Screen. Data for the CLN2oe strain (AID 163);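 also: 0% = growth of vehicle-only control cultures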; conditions: S. cerevisiae CLN2oe strain, stronger effect = higher value
Summary of the method: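 Growth of a genetically modified yeast strain is measured after compound exposure and compared with cultures given vehicle alone.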

[8] = NCI Yeast Anticancer Drug Screen. Data for the cln2 rad14 strain (AID 165);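 also: 0% = growth equal to vehicle treated cultures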; conditions: S. cerevisiae cln2 rad14 strain, stronger effect = higher value
Summary of the method: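 Compounds are applied to the cln2 rad14 yeast strain, and growth is then compared with that of vehicle-treated cultures to give inhibition.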

[9] = NCI Yeast Anticancer Drug Screen. Data for the bub3 strain (AID 167); conditions: S. cerevisiae bub3 mutant strain, stronger effect = higher value
Summary of the method: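 Screening used yeast with an engineered genetic alteration affecting cell cycle control. Compound-exposed cultures were compared with vehicle cultures, and reduced growth was taken as inhibition.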

[10] = NCI Yeast Anticancer Drug Screen. Data for the wt2 strain (AID 169);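 also: 0% = growth of vehicle-treated yeast cultures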; conditions: S. cerevisiae wt2 strain growth inhibition, stronger effect = higher value
Summary of the method: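 This strain belongs to a panel of yeast strains with defined genetic alterations in DNA damage repair or cell cycle control. Compounds are applied, and growth inhibition is measured against vehicle-treated cultures.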

[11] = NCI Yeast Anticancer Drug Screen. Data for the mlh1 strain (AID 171);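 also: 0% = growth of vehicle-treated control cultures of the same strain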; conditions: S. cerevisiae mlh1 strain growth inhibition, stronger effect = higher value
Summary of the method: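 Growth of the mutant yeast strain after compound exposure, expressed as inhibition relative to vehicle-only controls.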

[12] = NCI Yeast Anticancer Drug Screen. Data for the sgs1 strain (AID 173);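 also: 0% = growth of vehicle-only control cultures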; conditions: S. cerevisiae sgs1 mutant, stronger effect = higher value
Summary of the method: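 Growth of a yeast strain bearing a defined genetic alteration is measured after compound treatment. Inhibition is expressed relative to vehicle-only controls.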

[13] = NCI Yeast Anticancer Drug Screen. Data for the mlh1 rad18 strain (AID 175); conditions: S. cerevisiae mlh1 rad18 strain growth inhibition, stronger effect = higher value
Summary of the method: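 Read-out is yeast growth inhibition, calculated against vehicle-only controls. The compound was applied to a strain engineered with DNA damage repair alterations.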

[14] = NCI Yeast Anticancer Drug Screen. Data for the rad18 strain (AID 177); conditions: S. cerevisiae rad18 mutant growth inhibition, stronger effect = higher value
Summary of the method: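 Growth of the mutant yeast strain after compound exposure, normalised to vehicle-only cultures.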

[15] = NCI Yeast Anticancer Drug Screen. Data for the rad50EPP+ strain (AID 151);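 also: 0% = growth of vehicle-treated control cultures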; conditions: S. cerevisiae rad50 mutant strain, stronger effect = higher value
Summary of the method: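 Compounds were applied to the rad50EPP+ yeast strain, which bears a defined DNA repair alteration, and growth inhibition was determined relative to vehicle-treated cultures.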

[16] = at 5.0 µM (retest, dose inferred, filed as 0.5)
[17] = at 50.0 µM (retest, dose inferred, filed as 5.0)

Measured: growth inhibition

Cc1ccnc(NS(=O)(=O)c2ccc(Nc3c4ccccc4nc4ccccc34)cc2)n1
active: [1]; at 100.0 µM 76% | [2]; at 100.0 µM 84% | [3]; at 3.7 µM 79% | [3]; [16] 77% | [3]; at 11.0 µM 90% | [3]; at 33.0 µM 91% | [3]; [17] 90% | [3]; at 50.0 µM 84.8% | [3]; at 100.0 µM 88% | [4]; at 33.0 µM 76% | [4]; [17] 77% | [4]; at 50.0 µM 71.2% | [4]; at 100.0 µM 83% | [5]; at 100.0 µM 81% | [6]; [17] 74% | [6]; at 50.0 µM 77.6% | [9]; at 50.0 µM 76.2% | [10]; at 100.0 µM 74% | [11]; at 100.0 µM 84% | [12]; at 100.0 µM 86% | [13]; [17] 74% | [14]; at 100.0 µM 79%
inactive: [1]; at 1.2 µM 14% | [1]; at 3.7 µM 20% | [1]; at 11.0 µM 21% | [1]; at 33.0 µM 48% | [2]; at 1.2 µM 37% | [2]; at 3.7 µM 33% | [2]; at 11.0 µM 54% | [2]; at 33.0 µM 66% | [3]; at 1.2 µM 50% | [4]; at 1.2 µM 18% | [4]; at 3.7 µM 32% | [4]; [16] 15% | [4]; at 11.0 µM 45% | [5]; at 1.2 µM 10% | [5]; at 3.7 µM 10% | [5]; at 11.0 µM 26% | [5]; at 33.0 µM 58% | [6]; [16] 14% | [7]; at 1.2 µM 13% | [7]; at 3.7 µM 1% | [7]; at 11.0 µM 14% | [7]; at 33.0 µM 39% | [7]; at 100.0 µM 60% | [8]; [16] 17% | [8]; [17] 35% | [8]; at 50.0 µM 35.5% | [9]; at 1.2 µM -12% | [9]; at 3.7 µM -21% | [9]; [16] 26% | [9]; at 11.0 µM -20% | [9]; at 33.0 µM 30% | [9]; [17] 44% | [9]; at 100.0 µM 63% | [10]; at 1.2 µM -10% | [10]; at 3.7 µM -18% | [10]; at 11.0 µM -3% | [10]; at 33.0 µM 44% | [11]; at 1.2 µM 37% | [11]; at 3.7 µM 33% | [11]; at 11.0 µM 54% | [11]; at 33.0 µM 66% | [12]; at 1.2 µM 24% | [12]; at 3.7 µM 26% | [12]; at 11.0 µM 43% | [12]; at 33.0 µM 69% | [13]; [16] 26% | [13]; at 50.0 µM 37.7% | [14]; at 1.2 µM 16% | [14]; at 3.7 µM 19% | [14]; at 11.0 µM 36% | [14]; at 33.0 µM 65%

C#CC1=CC(=O)C(OC)=CC1=O
inactive: [15]; at 1.2 µM 9% | [15]; at 3.7 µM 21% | [15]; at 11.0 µM 43% | [2]; at 1.2 µM 0% | [2]; at 3.7 µM 11% | [2]; at 11.0 µM 48% | [3]; at 1.2 µM 14% | [3]; at 3.7 µM 34% | [3]; [16] 53% | [3]; at 50.0 µM 30.4% | [4]; at 1.2 µM 0% | [4]; at 3.7 µM 14% | [4]; [16] 23% | [4]; at 50.0 µM 62% | [5]; at 1.2 µM 12% | [5]; at 3.7 µM 21% | [6]; [16] 54% | [6]; at 50.0 µM 32.5% | [7]; at 1.2 µM 2% | [7]; at 3.7 µM 14% | [7]; at 11.0 µM 29% | [8]; [16] 39% | [8]; at 50.0 µM 47.4% | [9]; at 1.2 µM -6% | [9]; at 3.7 µM 0% | [9]; [16] 21% | [9]; at 50.0 µM 65.2% | [10]; at 1.2 µM -6% | [10]; at 3.7 µM 2% | [10]; at 11.0 µM 48% | [11]; at 1.2 µM 3% | [11]; at 3.7 µM 16% | [12]; at 1.2 µM 11% | [12]; at 3.7 µM 34% | [13]; at 50.0 µM 66.2% | [14]; at 1.2 µM 40%
active: [15]; at 33.0 µM 95% | [15]; at 100.0 µM 98% | [2]; at 33.0 µM 99% | [2]; at 100.0 µM 99% | [3]; at 11.0 µM 94% | [3]; at 33.0 µM 98% | [3]; [17] 99% | [3]; at 100.0 µM 98% | [4]; at 11.0 µM 89% | [4]; at 33.0 µM 99% | [4]; [17] 99% | [4]; at 100.0 µM 99% | [5]; at 11.0 µM 82% | [5]; at 33.0 µM 99% | [5]; at 100.0 µM 99% | [6]; [17] 99% | [7]; at 33.0 µM 88% | [7]; at 100.0 µM 99% | [8]; [17] 99% | [9]; at 11.0 µM 88% | [9]; at 33.0 µM 99% | [9]; [17] 99% | [9]; at 100.0 µM 99% | [10]; at 33.0 µM 97% | [10]; at 100.0 µM 99% | [11]; at 11.0 µM 96% | [11]; at 33.0 µM 99% | [11]; at 100.0 µM 99% | [12]; at 11.0 µM 98% | [12]; at 33.0 µM 100% | [12]; at 100.0 µM 99% | [13]; [16] 77% | [13]; [17] 99% | [14]; at 3.7 µM 83% | [14]; at 11.0 µM 96% | [14]; at 33.0 µM 99% | [14]; at 100.0 µM 99%

Reference: PubChem BioAssay (NCI)
